# Bioassay records as filed in PubChem BioAssay.
# Most compounds without a hit are left out; they make up all but 12% or so of the library.
# Sm TGR inh – qHTS Assay for the Inhibitors of Schistosoma Mansoni Peroxiredoxins; purified TGR, DTNB reduction, TNB absorbance 405 nm; Potency, µM (series often up to 114 µM), for inactives: at the highest dose activity change, negative = inhibition, hits mostly inhibitors; actives 3% (n = 360,000); also: % is scaled to controls: 0 for no effect and ±100 for the full control effect; nearly all actives have a fitted effect of over 60% in size
#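 TGR 20 nM + NADPH 100 uM (dispensed conc.), cpd preinc 15 min RT; start with NADPH (500 uM addition) then DTNB (15 mM addition). Kinetic TNB absorbance, 405 nm filter. Four-parameter Hill fit across titration.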
# SARS PLpro yeast – qHTS of Yeast-based Assay for SARS-CoV PLP; S. cerevisiae expressing SARS-CoV PLpro, growth rescue; Potency, µM (titrated, usually from 32.9 µM), for inactives: at the highest dose activity, positive = growth rescue, usual class: activators; actives 0.19% (n = 330,000); AID 485353, 2010; calls by dose curve; also: 0% is about no effect; nearly all actives have a fitted effect of over 55% in size
# AmpC inh no detg – qHTS Inhibitors of AmpC Beta-Lactamase (assay without detergent); P00811; AID 485341, 2010; actives 0.52% (n = 330,000); Potency, µM (doses to about 57.1 µM), for inactives: top-dose activity change, negative = inhibition, usual class: inhibitors; AmpC nitrocefin hydrolysis, absorbance 480 nm, 0.0001% Triton;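 also: plate controls were no compound for no effect and no enzyme for full effect; nearly all actives have a fitted effect of over 20% in size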
# Target sequence (P00811 whole entry, looked up): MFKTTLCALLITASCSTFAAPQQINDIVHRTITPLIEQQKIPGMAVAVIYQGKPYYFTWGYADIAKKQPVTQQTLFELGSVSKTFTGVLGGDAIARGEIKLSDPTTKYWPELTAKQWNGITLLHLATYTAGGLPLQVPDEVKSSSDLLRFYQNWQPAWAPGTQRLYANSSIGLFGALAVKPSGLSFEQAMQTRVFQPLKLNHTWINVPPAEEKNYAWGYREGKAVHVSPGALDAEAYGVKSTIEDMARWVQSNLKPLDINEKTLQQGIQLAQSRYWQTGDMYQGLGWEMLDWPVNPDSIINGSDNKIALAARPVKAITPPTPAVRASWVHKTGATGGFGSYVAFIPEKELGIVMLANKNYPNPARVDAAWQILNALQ
#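 20 mM phosphate pH 7.0 + 0.01% (detergent screen) or 0.0001% Triton X-100; 5.3 nM AmpC reagent; cpd preinc 15 min RT; nitrocefin (800 uM stock) to start; A480 q20 s × 4 min; Activity was normalised to no-enzyme and no-compound control wells.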
# Pf growth 96h – Primary qHTS for delayed death inhibitors of the malarial parasite plastid, 96 hour incubation | P. falciparum luciferase reporter growth, 96 h | Potency, µM (doses to about 28.7 µM), without a hit: at the top dose activity change, negative = inhibition, most hits filed as inhibitors | actives 6.9% (n = 320,000) | AID 504834, 2011; also: % is scaled to controls: 0 for no effect and ±100 for the full control effect
#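 96 h incubation, 37 C, 5% CO2, of luciferase-reporter P. falciparum-infected RBCs (2% hematocrit, 0.05% parasitemia final) with test compounds; endpoint luminescence.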
# Pf growth 48h – Primary qHTS for delayed death inhibitors of the malarial parasite plastid, 48 hour incubation. P. falciparum luciferase growth in erythrocytes, 48 h. Potency, µM (titrated, usually from 28.7 µM), inactives show at the top dose activity change, negative = inhibition, most hits filed as inhibitors. actives 5.9% (n = 310,000). AID 504832, 2011; also: % is scaled to controls: 0 for no effect and ±100 for the full control effect
#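 Luciferase-expressing parasites in RBCs, 2% Hct / 0.1% parasitemia final; RPMI 1640 + 0.5% Albumax; 37 C, 5% CO2, one generation; luminescence read-out, lower signal = inhibition.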
# AmpC inh detg – qHTS Inhibitors of AmpC Beta-Lactamase (assay with detergent) | actives 0.041% (n = 370,000) | AmpC hydrolysis of nitrocefin, absorbance 480 nm, 0.01% Triton | P00811 | Potency, µM (titrated, usually from 114 µM), for inactives: at the top dose activity change, negative = inhibition, usual class: inhibitors;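 also: 0% = no-compound wells and -100% = no-enzyme wells; nearly all actives have a fitted effect of over 25% in size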
#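 AmpC (5.3 nM in the dispensed reagent) in 20 mM phosphate pH 7.0 with 0.01% (detergent screen) or 0.0001% Triton X-100 was preincubated with compounds for 15 min at room temperature. Nitrocefin was then added from an 800 uM solution, and hydrolysis was followed at 480 nm.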
# The depositor's hits bear a star; u = inconclusive; x = no result given; ! = not confirmed by another sample; [ ] = remark or other dose. Unless noted, calls follow the shape of the dose curve; as a rule, active = well fitted curve in the direction sought with a large enough effect; inconclusive = small, poorly fitted or top-dose-only effect, or another doubt; inactive = no such curve, though single readings can be large; an effect the other way counts as inactive or inconclusive. Potency is read from the fitted curve at half-maximal effect.
SMILES,Sm TGR inh,SARS PLpro yeast,AmpC inh no detg,Pf growth 96h,Pf growth 48h,AmpC inh detg
CCN1C(=O)[C@H]2[C@@H](c3ccc(SC4CCCCC4)cc3)N3CCCC[C@@]3(C(=O)OC)[C@H]2C1=O,-17.0%,-0.7%,18.8%,u,u,u
CCn1c(SCC(=O)c2ccc(F)cc2)nnc1-c1ccoc1C,39.8µM*,-3.6%,-3.7%,23.0%,20.6%,u
CC(=O)N(C)C1=C(N2CCOCC2)C(=O)c2ccccc2C1=O,15.6%,0.9%,-0.8%,0.294µM*,2.08µM*,u
CCN(CC)S(=O)(=O)c1cc(C(=O)Nc2cccnc2)ccc1Cl,3.7%,5.2%,-2.5%,x,11.9%,5.3%
CCCN(Cc1cccs1)C(=O)Nc1cc(C)cc(C)c1,-7.0%,x,x,x,x,-2.1%
COc1ccccc1CNC(=O)Cn1cc2c(n1)-c1c(oc(C(=O)N3CCOCC3)c1C)CC2,-3.7%,x,x,x,x,u
Cc1ccc(-n2cc(CNCC3CC(=O)N(C4CC4)C3)c(-c3cccc(C)c3)n2)cc1 (centres undefined),-20.5%,0.2%,218.7%,11.7µM*,u,-5.3%
CCCc1cc(=O)[nH]c(Nc2cc(C)ccc2OC)n1,1.8%,x,x,x,x,-0.1%
CN1C2C=C3C(C#N)=C(N)C(C#N)(C#N)[C@@H](c4cccc(F)c4)[C@@H]3C1CC2 (some centres undefined),-13.5%,1.9%,10.1%,0.657µM*,u,u
CC(=O)C1=C(C)Nc2ncnn2C1c1ccccc1Cl (centres undefined),7.4%,0.5%,0.1%,0.522µM*,11.9%,2.6%
Cn1cc(-c2cc3n(n2)CCC(=O)N3CC(=O)NCc2ccc(Cl)cc2)c2ccccc21,-6.2%,x,x,x,x,3.5%
Cc1ccc(C(=O)NC(C(=O)NC2CCCC2)c2ccccc2)cc1 (centres undefined),-14.2%,-2.5%,-27.7%,-2.9%,6.5%,-2.5%
CC(=O)/C(=N/Nc1ccccc1)Sc1nnc(CCc2ccccc2)n1-c1ccccc1,-8.1%,-21.7%,12.7%,-23.1%,-0.2%,-21.8%
O=C(CSc1ncnc2c1cnn2-c1ccccc1Cl)N1CCN(C(=O)c2ccco2)CC1,0.5%,-4.4%,47.9%,7.38µM*,-18.8%,u
COc1ccc(CNC(=O)C(c2ccco2)N(Cc2cccs2)C(=O)Cc2cccs2)cc1 (centres undefined),u,6.4%,-41.3%,u,u,u
O=[N+]([O-])c1ccc(-n2nnnc2-c2ccccc2)c([N+](=O)[O-])c1,17.8µM*,-24.4%,-7.2%,u,0.0%,-8.2%
Cc1ccc(NC(=O)CSc2ccc(-c3ccco3)nn2)cc1,10µM*,-1.7%,-34.0%,13.0%,10.2%,5.0%
Cc1ccc(C)c(N2CCN(C(=O)C3CCN(c4nc(-c5ccc(C(C)C)cc5)no4)CC3)CC2)c1,2.9%,x,x,x,x,-3.2%
CC(OC(=O)c1ccc(NC(=O)CC#N)cc1)C(=O)NCCC1=CCCCC1 (centres undefined),2.7%,-0.3%,-39.0%,10.4µM*,9.28µM*,-2.5%
COC(=O)C1=C(N)Oc2cc(C)[nH]c(=O)c2C1c1ccccc1OC (centres undefined),0.0%,0.2%,1.3%,27.0%,-4.5%,-3.6%
COC(=O)c1ccccc1C(=O)c1ccc(OCCN2CCCCC2)cc1,x,x,x,-20.8%,-23.3%,x
COc1ccc(NC(=O)c2cccc(-c3ccc(O)cc3)c2)cn1,-1.8%,-12.5%,-30.8%,u,u,-8.8%
Cc1oc2c(cc(NS(=O)(=O)c3ccc(Br)cc3)c3ccccc32)c1C(=O)OCc1ccccc1,-24.1%,x,x,x,x,2.7%
Cc1cc(F)ccc1S(=O)(=O)N(C(=O)c1ccncc1)c1ccc(OC(=O)c2ccncc2)cc1,45.4%,-2.2%,158.5%,u,-18.2%,0.9%
CC1CN(S(=O)(=O)c2ccc(C(=O)Nc3nnc(-c4ccco4)o3)cc2)CC(C)O1 (centres undefined),-25.9%,1.5%,-50.5%,u,u,1.4%
SMILES,Sm TGR inh,SARS PLpro yeast,AmpC inh no detg,Pf growth 96h,Pf growth 48h,AmpC inh detg
CCOC(=O)c1c(S(=O)(=O)N2CCC(C(=O)Nc3ccccc3OC)CC2)c(C)n(CC)c1C,-0.5%,x,x,x,x,7.6%
COc1ccc(C2CC(c3cccs3)=NN2C(=O)CSc2nc3ccccc3s2)cc1 (centres undefined),0.1%,2.0%,-34.5%,u,u,2.3%
COc1cc(C2NC(=O)NC(C)=C2C(=O)OC2CCC(C)CC2)ccc1O (centres undefined),0.5%,5.7%,10.1%,2.62µM*,11.7µM*,-9.2%
CCN1C(=NCCN2CCOCC2)N[C@@H](c2ccccc2)C(C(=O)OC)=C1C,16.5%,2.9%,-27.2%,1.07µM*!,2.6%,-10.4%
O=C(C1CCN(S(=O)(=O)c2ccc3c(c2)OCCO3)CC1)N1CCc2ccccc21,-0.2%,18.5%,-17.1%,10.4µM*,u,u
Cc1ccc(S(=O)(=O)c2nc(S(=O)(=O)c3ccc(C)cc3)c(N3CCN(CCO)CC3)s2)cc1,-24.6%,2.7%,249.2%,-31.0%,5.22µM*,7.3%
CS(=O)(=O)c1ccc2nc(NC(=O)CCC(=O)c3cccs3)sc2c1,20.6%,4.4%,-12.0%,11.7µM*,u,1.5%
Cc1ccnc(NS(=O)(=O)c2ccc(NC(=O)c3ccc([N+](=O)[O-])s3)cc2)n1,u,3.7%,u,11.7µM*,4.15µM*,-4.1%
CCN(CC)S(=O)(=O)c1ccc(N2CCCCC2)c(C(=O)Nc2ccccc2N2CCOCC2)c1,-6.7%,u,0.4%,4.15µM*,x,-0.7%
N[C@@H](Cc1ccc(O)cc1)c1nnc([C@H](CC(=O)O)NC(=O)C2CCNCC2)o1,-0.3%,1.3%,-10.0%,48.8%,35.9%,-6.5%
COc1ccc2c3c1OC1C(O)C=CC4C(C2)[N+](C)(C)CCC341 (centres undefined),-26.3%,-0.8%,u,5.5%,2.2%[0.00184 µM],39.8µM*
Cc1cc(S(=O)(=O)N2CCOCC2)ccc1OCC(=O)Nc1ccc(F)cc1F,4.8%,1.3%,-6.6%,58.0%,11.4%,-7.0%
CCC(=O)N1c2ccccc2C(N(C(C)=O)c2ccccc2)CC1C (centres undefined),10µM*,25.1%,25.7%,u,-28.2%,1.3%
C[C@@]12C(=O)N(Cc3ccc(Cl)cc3)CC(=O)N1[C@H]1c3ccccc3OC[C@@H]1[C@@H]2c1ccccc1,3.5%,0.3%,0.6%,u,u,1.5%
